Measurements reported in PubChem BioAssay.

target: Dihydroorotate dehydrogenase (quinone), mitochondrial (Plasmodium falciparum (isolate 3D7)) (UniProt Q08210); experiment: inhibition of P. falciparum DHODH – biochemical, C-terminal His tag, absorbance 600 nm, primary screen (AID 1175); details: PfDHODH enzyme, DCIP absorbance 600 nm; higher = more signal, called active from +8 up or from −8 down;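 further: recombinant parasite enzyme with a five histidine tag at its C terminus; test concentration not given here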
Sequence (Q08210 whole entry, looked up): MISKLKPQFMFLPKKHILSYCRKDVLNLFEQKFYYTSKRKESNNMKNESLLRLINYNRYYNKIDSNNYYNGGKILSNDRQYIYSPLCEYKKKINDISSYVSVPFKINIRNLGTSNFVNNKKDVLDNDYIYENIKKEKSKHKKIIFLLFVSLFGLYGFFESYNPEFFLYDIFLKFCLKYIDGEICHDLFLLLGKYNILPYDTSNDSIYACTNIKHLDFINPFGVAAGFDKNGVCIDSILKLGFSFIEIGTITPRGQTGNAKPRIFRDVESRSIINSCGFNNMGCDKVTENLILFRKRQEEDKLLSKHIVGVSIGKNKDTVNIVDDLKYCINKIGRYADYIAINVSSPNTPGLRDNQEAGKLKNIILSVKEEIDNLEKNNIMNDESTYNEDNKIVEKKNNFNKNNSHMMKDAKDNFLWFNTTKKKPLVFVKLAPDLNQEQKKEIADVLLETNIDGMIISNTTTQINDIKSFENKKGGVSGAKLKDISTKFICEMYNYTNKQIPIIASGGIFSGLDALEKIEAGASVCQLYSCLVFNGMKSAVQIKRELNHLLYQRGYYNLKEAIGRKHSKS

Composite z-score, inactive:
COC(=O)[C@@]1(Cc2ccc(F)cc2)[C@H]2c3cc(C(=O)N(C)C)n(CCN4CCOCC4)c3C[C@H]2CN1C(=O)c1ccccc1 -0.521
C[N+](C)(C)CCCCCCNC(=O)[C@@H]1C[C@@H]2C(=O)N[C@@H](Cc3ccccc3)C(=O)N2[C@@H]1c1ccc(O)cc1 -0.77
CO[C@H]1O[C@H](CO)[C@@H](OC(=O)Nc2ccc(C(F)(F)F)cc2)[C@H](OC(=O)Nc2ccccc2-c2ccccc2)[C@@H]1OC(=O)Nc1ccccc1-c1ccccc1 0.0823
C=C(CCCC)/C(=C/C[C@H](OC(C)=O)c1cccc(OCCO)c1)c1cc(C(=O)OC)ccc1OC -0.989
COc1ccc([Si](C)(C)[C@H]2[C@H](CCn3cc([C@H](O)c4ccccc4)nn3)O[C@@]3(C(=O)N(C)c4c(Br)cc(C)cc43)[C@@H]2C)cc1 1.19
COCCOC(=O)N1C(=O)[C@@]2(c3cc(C#CC4(O)CCCCCC4)ccc31)[C@H](C(=O)N1CCc3cc(OC)c(OC)cc3C1)[C@H]1C(=O)O[C@H](c3ccccc3)[C@H](c3ccccc3)N1[C@@H]2c1ccc(O)cc1 0.7
C=CCOC(=O)[C@H]1[C@@H]2C(=O)O[C@@H](c3ccccc3)[C@@H](c3ccccc3)N2[C@@H](c2ccc(OCCOC(=O)[C@H]3C[C@H]4C(=O)NCC(=O)N4[C@H]3c3ccc(O)cc3)cc2)[C@]12C(=O)Nc1ccc(I)cc12 0.383
COCCOC(=O)N1C(=O)[C@@]2(c3cc(C#CC4=CCCCC4)ccc31)[C@H](c1ccc(OCCO)cc1)N1[C@H](c3ccccc3)[C@H](c3ccccc3)OC(=O)[C@H]1[C@@H]2C(=O)N1CCCCCCC1 -0.859
CCOC(=O)C1=C(C(=O)OCC)N(S(=O)(=O)CC[Si](C)(C)C)[C@H](c2ccccc2)CC1 -0.493
C=CCC(OC(C)=O)[C@@H]1[C@@H](N(Cc2cc3ccccc3o2)C(=O)c2ccc(-c3ccccc3)cc2)c2cc(OCCCO)ccc2N1C(=O)c1ccc2ccccc2n1 (some centres not stated) 0.706
O=C1O[C@@H](c2ccccc2)[C@@H](c2ccccc2)N2[C@@H](c3ccc(O)cc3)[C@]3(C(=O)Nc4ccc(C#CC5=CCCCC5)cc43)[C@@H](C(=O)N3CCCCCCC3)[C@H]12 -1.81
COCCOC(=O)N1C(=O)[C@@]2(c3cc(C#CCC(C(=O)OC)C(=O)OC)ccc31)[C@H](C(=O)N1CCc3cc(OC)c(OC)cc3C1)[C@H]1C(=O)O[C@H](c3ccccc3)[C@H](c3ccccc3)N1[C@@H]2c1ccc(O)cc1 -0.0728
C=C(/C(=C/C[C@H](OC(=O)c1ccncc1)c1ccccc1OCCO)c1cc(C(=O)OC)ccc1OC)C(C)C -4.24
NCCCC[C@@H]1NC(=O)[C@H]2C[C@@H](C(=O)O)[C@@H](c3cccc(OCCO)c3)N2C1=O -6.64
CCCCN1CC=CC23O[C@@H]4/C=C\CCC(C)OC(=O)C4[C@H]2C(=O)N(C(C)CO)[C@@H]3C1=O (some centres not stated) -0.216
CC(=O)c1ccc(C(O)C2C=CC3C(=O)NC(=O)C3N2Nc2ccc(Cl)cc2Cl)cc1 (configuration not stated) 1.16
C[N+](C)(C)CCCC[C@@H]1NC(=O)[C@H]2C[C@@H](C(=O)NCCCCCNC(=O)CS)[C@@H](c3ccc(O)cc3)N2C1=O -1.3
CN(C)CCCCNC(=O)[C@H]1C[C@H]2C(=O)N[C@@H](Cc3ccccc3)C(=O)N2[C@H]1c1cccc(OCCO)c1 0.65
NC(=O)NCC#Cc1ccc2c(c1)[C@]1(C(=O)N2)[C@H](C(=O)Nc2nc3ccccc3s2)[C@H]2C(=O)O[C@H](c3ccccc3)[C@H](c3ccccc3)N2[C@@H]1c1ccc(OCCO)cc1 -0.396
CC(C)CNC(=O)[C@@H]1c2ccccc2C(=O)N(Cc2ccccc2Cl)[C@H]1c1ccc(CO)cc1 -0.0116
C=CCNC(=O)[C@H]1[C@@H]2C(=O)O[C@@H](c3ccccc3)[C@@H](c3ccccc3)N2[C@@H](c2ccc(O)cc2)[C@]12C(=O)Nc1ccc(C#CC3=CCCCC3)cc12 0.018
CN(C)C(=O)[C@]1(Cc2ccccc2CN=[N+]=[N-])N=C(c2ccc(OCCCO)cc2)O[C@@H]1c1ccccc1N=[N+]=[N-] -0.607
